Seven molecules from PubChem BioAssay (NCI) can be followed below.

Common to all, as to assay: NCI-60 one-dose screen, 48 h (100 = growth as untreated, 0 = no growth, -100 = all killed)
Conditions in all cases: 10 µM unless noted

The test system of experiment [1] is SK-MEL-2 melanoma.
The test system of experiment [2] is SN12C renal.
Experiment [3] has as its system UO-31 renal.
In experiment [4] the test system is TK-10 renal.
The subject of experiment [5] is ACHN renal.
For experiment [6], the system named is CAKI-1 renal.
Experiment [7] concerns A498 renal.
Experiment [8] has as its system CCRF-CEM leukemia.
Experiment [9] deals with MOLT-4 leukemia.
Experiment [10] has as its system SR leukemia.
Experiment [11] has as its system RPMI-8226 leukemia.
Experiment [12] has as its system OVCAR-8 ovarian.
The subject of experiment [13] is OVCAR-5 ovarian.
The test system of experiment [14] is OVCAR-4 ovarian.
The test system of experiment [15] is SK-OV-3 ovarian.
Experiment [16] deals with OVCAR-3 ovarian.
For experiment [17], the system named is HS 578T breast.
The test system of experiment [18] is NCI/ADR-RES ovarian.
The test system of experiment [19] is IGROV1 ovarian.

About 83,000 compounds went through this panel and 20% of them were active in at least one assay; those are over-represented in the sample as a whole.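 Note: values are percent growth. 100 is the growth of untreated cells, values between 100 and 0 indicate rising inhibition; between -100 and 0 indicates cell death.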 Unmarked numbers belong to inactive results. Active and inactive are the calls of the source. How the source made its calls: active means growth percent below 10; inactive means the rest.

Consider `c1ccc(-c2cc3n4c(-c5ccccc5)nn(-c5ccccc5)c4cnc-3n2)cc1`, for which the growth was 72.6% in experiment [1]; 62.6% in [2]; 60.7% in experiment [3]; 24.5% in experiment [4]; 68.2% in experiment [5]; 59.5% in [6]. The growth in experiment [7] is 78.1%; in [8], 86.4%; in experiment [9], 88.9%; in experiment [10] it was 113%; in [11], 84.5%; in experiment [12], 58.1%. Besides, the growth was 92.3% in [13]; 43.5% in [14]; 63.8% in experiment [15]; 60.3% in experiment [16]; 31.6% in experiment [17]; 84.4% in [18].
As for `C=C(C)[C@@H]1CC[C@]2(C(=O)OC)CC[C@]3(C)[C@H](CC[C@@H]4[C@@]5(C)C/C(=C/c6cccc(I)c6)C(=O)C(C)(C)[C@@H]5CC[C@]43C)[C@@H]12`, the growth in experiment [1] is 103%; in [2], 101%; in experiment [3] it was 85.2%; in [4], 101%; in experiment [5] it was 90.8%; in experiment [6], 82%. Also, the growth in [7] is 116%; in experiment [8], 97.9%; in experiment [9], 95.8%; in experiment [11], 95.7%; in experiment [12], 101%; in experiment [13], 98.7%. For the same molecule, the growth in experiment [14] was 107%; in experiment [15], 93.9%; in experiment [19] it was 103%; in experiment [16] it was 119%; in [17] it was 88%; in experiment [18], 94.1%.
`CCOC(=O)n1cc(-c2nonc2-c2cn(C)c3ncccc23)c2ccccc21`: the growth was 90.1% in [1]; 87.1% in experiment [2]; 58.4% in experiment [3]; 98.3% in experiment [4]; 80.1% in [5]; 58.1% in experiment [6]. For the same molecule, the growth in [7] was 99%; in experiment [8] it was 86.6%; in [9], 69.8%; in experiment [10], 60.5%; in experiment [11] it was 77.9%; in experiment [12], 92.6%. Moreover, the growth is 94.2% in [13]; 71.3% in experiment [14]; 77.6% in experiment [15]; 85.6% in experiment [16]; 77.7% in [17]; 73.1% in [18].
Consider `CCN1CCC2(CC1)NC(=O)c1c(c3ccc(Cl)c(Cl)c3n1C)C2C#N` (configuration not stated), for which the growth in experiment [1] was 21.4%; in experiment [2], 49.4%; in experiment [3], 43%; in [4], 54.5%; in experiment [5], 45.6%; in [6], 37.3%. Besides, the growth in [7] is 3.01% (active); in [8] it was 39.5%; in [9] it was 24.4%; in [10] it was 26.5%; in [11], 16.6%; in [12], 76.9%. Also, the growth in [14] is 63.8%; in experiment [15] it was 87.6%; in experiment [19], 55.8%; in experiment [16] it was 56.2%; in [17], 53.8%; in experiment [18] it was 63.4%.
`C=C(C)C1CC(O)C2(C)CCCC3C2C1CC(C)C3(C)CC/C(C)=C/C(O)C1CCC(=O)c2c(OC)cc(OC)cc21` (configuration not stated): the growth in [1] is 65.8%; in experiment [2], 59.2%; in experiment [3] it was 47.6%; in experiment [4], 55.6%; in [5], 41.1%; in experiment [6], 48.5%. In addition, the growth in experiment [7] is 9.01% (active); in [8], 25.7%; in experiment [9] it was 21.7%; in [10] it was 26.6%; in experiment [11], 6.09% (active); in experiment [12], 41.6%. Further, the growth in experiment [13] is 86.9%; in [14], 23.3%; in [15], 51%; in experiment [19], 50.9%; in [16] it was 32.7%; in [17] it was 61.6%. Further, in [18], the growth was 45.9%.
For the molecule `COc1ccc2nc(NC(=O)CSc3nnc4n3S(=O)(=O)c3ccccc3N4c3ccccc3)sc2c1`, the growth in experiment [1] was 87.9%; in experiment [2] it was 107%; in [3], -39.9% (active); in [4], 103%; in [5], 92.8%; in experiment [6], -0.617% (active). Also, the growth is 121% in experiment [7]; -19.7% (active) in experiment [8]; 66.6% in [10]; 66.8% in experiment [11]; 51.2% in [12]; 94.2% in experiment [13]. Besides, the growth in experiment [14] was 91.8%; in experiment [15], 100%; in [19], 27.7%; in [16], 104%; in experiment [17], 89.6%; in experiment [18] it was 93.5%.
Consider `COc1ccc(-c2nc3ccc(-c4nc5ccc(N6CCN(c7ccc(F)cc7)CC6)cc5[nH]4)cc3[nH]2)cc1OC`, for which the growth in experiment [1] is 109%; in [2] it was 80.7%; in [3], 89%; in experiment [4], 133%; in [5], 62.3%; in [6], 84.6%. The growth in experiment [7] was 98.3%; in experiment [8] it was 20.9%; in experiment [9], 27.9%; in [11], 4.42% (active); in experiment [12], 62.6%; in experiment [13], 96.1%. For the same molecule, the growth in experiment [14] is 80.5%; in experiment [15], 80.6%; in experiment [19] it was 72.8%; in experiment [16] it was 90.4%; in experiment [17], 74.8%; in experiment [18], 81.3%.
